Screening results as filed in PubChem.
Peg3 prom inh: Peg3 promoter activity inhibition. inhibition, % at 20 µM. HeLa PEG-Prom luciferase reporter, luminescence, overnight. hit rate 1.7% among 360,000;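 active = inhibition of at least 50% at 20 µM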
HIF-2a block: blocks HIF-2a reporter activity | 786-0 RCC cells HIF-2a reporter, luciferase luminescence, overnight | inhibition, % at 18.8 µM | hit rate 0.72% among 360,000 | AID 624352;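 active = inhibition of the luminescence signal of 40% or more relative to plate controls, in a single-dose primary screen at 18.75 µM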
TRPM1 prom inh: reduces MITF-dependent TRPM1 promoter luciferase signal; SK-MEL-5 TRPM1 promoter luciferase, 24 h; AID 488899; inhibition, % at 12.5 µM; hit rate 0.83% among 330,000;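 active = mean inhibition across replicates of 60% or more, whatever share of single replicates reaches that level; inconclusive = some that reach 60%, reason not given; inactive = mean inhibition across replicates below 60%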
EBV LMP1 NFkB: inhibitors of Epstein-Barr LMP1-induced NF-kappaB reporter; LMP1-induced NF-kappaB luciferase reporter cells, luminescence; inhibition, % at 12.5 µM; hit rate 0.69% among 350,000; in the data active = inhibition above about 41%; inconclusive = no clear call, values can overlap the other calls;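 note: 0% = neutral control wells and 100% = reference inhibitor control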
TWEAK-Fn14 inh: blocks TWEAK-Fn14 interaction in a reporter cell assay; TWEAK-stimulated Fn14 reporter cells, luciferase luminescence, 8 h; inhibition, % at 10 µM; hit rate 2% among 360,000; in the data active = inhibition above about 50%
TROY signal inh: inhibitors of TROY-dependent NF-kB signaling | inhibition, % at 10 µM | hit rate 0.98% among 360,000 | AID 1347056 | Q293 LMP1-TROYcd NF-kB luciferase reporter, 4 h;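 active = compounds whose plate-normalised and pattern-corrected inhibition of the luciferase reporter signal at the single screening dose is 50% or more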
Active calls of the source: *; ? = inconclusive; · = no result given. A selection: hits, their analogues and other compounds. The true share with any hit is near 4%.

SMILES | Peg3 prom inh | HIF-2a block | TRPM1 prom inh | EBV LMP1 NFkB | TWEAK-Fn14 inh | TROY signal inh
O=C(Nc1nc2ccccc2[nH]1)c1cccc(F)c1 | -130.1 | -133.8 | -4.0 | 0.4 | 36.3 | 11.3
Nc1c(-c2ccc3c(c2)OCCO3)oc2ccccc2c1=O | -273.6 | -255.1 | -53.5 | -28.9 | 54.9* | 32.7
COc1ccc(C/C(C)=N/NC(=S)Nc2ccccc2F)cc1 | -239.7 | -154.2 | -44.8 | -8.0 | 70.9* | 78.7*
CC1(C)CC(N=Cc2c(O)n(Cc3ccc4c(c3)OCO4)c(=O)c3ccccc23)CC(C)(C)N1 | 82.3* | 4.7 | 10.6 | 5.0 | -25.3 | -14.3
CCC(=O)NC(c1ccc(C)cc1)c1cc([N+](=O)[O-])c2cccnc2c1O (stereo not given) | 52.6* | -1.2 | 6.4 | 16.8 | 23.1 | -9.0
CCCCc1nnc(NC(=O)c2ccc(OCc3c(C)noc3C)cc2)s1 | 6.6 | 7.4 | 22.7 | 4.4 | 8.6 | 22.5
CNc1ccc(/C=C/C(=O)c2cccc3ccccc23)cc1[N+](=O)[O-] | 67.2* | -62.6 | -10.5 | 1.9 | 12.7 | -16.3
CC1CC(C)CN(C(=O)c2cccc(S(=O)(=O)NCc3ccccc3)c2)C1 (stereo not given) | 4.9 | 11.2 | 2.0 | -21.1 | -0.2 | 2.2
Cc1oc(-c2ccc(Cl)cc2)nc1CN1CCC(C(=O)N2CCN(Cc3ccccc3)CC2)CC1 | 3.5 | 0.8 | 14.2 | -7.0 | 1.2 | 29.2
CCc1nnc2n1N=C(c1ccc(-c3cc(Cl)ccc3Cl)o1)CS2 | 62.8* | -5.5 | -24.3 | 5.8 | -18.0 | -9.2
COc1ccc(OC)c(-c2c3cc(O)c(=O)cc-3oc3cc(O)c(O)cc23)c1 | 26.6 | 7.1 | 32.4 | 31.5 | 73.7* | 11.4
C#CCN(C[C@@H]1[C@@H](OC(=O)NCC2CCCCC2)[C@@H](OC(=O)NCC2CCCCC2)Cn2c(=O)n(CCCCCC)c(=O)n21)S(=O)(=O)c1ccc(C)cc1 | 12.0 | 2.4 | · | 0.3 | -4.0 | 5.0
COc1cccc(C(=O)Nc2nc3ccccc3[nH]2)c1 | 41.8 | 2.6 | 26.2 | ? | 87.1* | 32.7
O=C(Nc1nc(-c2ccccc2)cs1)C1COc2ccccc2O1 (stereo not given) | -95.5 | -82.5 | -21.2 | 0.4 | 8.1 | ·
CCOC(=O)C(C)Sc1nc(-c2cccs2)ccc1C#N (stereo not given) | -39.1 | -59.8 | -0.1 | 59.6* | 0.3 | 4.0
Cc1ccc(NC(=O)Cc2ccc(Cl)cc2)cc1S(=O)(=O)N1CCCCCC1 | 30.2 | 16.1 | 19.1 | 3.1 | 48.5 | 30.9
COc1ccccc1/C=N/NC(=O)c1cccc(OC(F)(F)C(F)F)c1 | -7.0 | -43.5 | 0.8 | -0.8 | -11.4 | -61.1
O=C(Cc1ccccc1[N+](=O)[O-])OCC(=O)c1ccccc1Br | -1.4 | -11.4 | 7.8 | -15.2 | -8.1 | -53.4
O=c1cc(N=Nc2ccc(Cl)cc2)[nH]c(=O)[nH]1 | 110.7* | 13.8 | -0.4 | 1.3 | 58.3* | 24.9
Cc1ccc(NS(=O)(=O)c2cccc(C(=O)N3CCN(C(=O)c4ccco4)CC3)c2)cc1 | 2.9 | 18.8 | 12.6 | 0.7 | -20.7 | 4.6
O=C1C=C(c2ccccc2)OC(=O)C1C(=O)c1ccccc1 (stereo not given) | -20.8 | -19.4 | -3.0 | -1.9 | 26.9 | -9.1
CCN1CCN(c2nc(N(C)c3ccccc3)nc(N)c2[N+](=O)[O-])CC1 | 5.8 | 24.9 | -15.0 | 5.6 | 9.2 | -58.5
C#CCOCCOCCOCCNc1nc(N2CCN(C(=O)CCCCCCCCCCNC(=O)[C@@H](CCSC)n3cc(CCO)nn3)CC2)nc(N2CCN(C(=O)CCCCCCCCCCNC(=O)[C@H](CCCN=C(N)N)n3cc(C[C@@H](C)CC)nn3)CC2)n1 | 7.1 | -8.6 | 68.7* | 37.7 | -20.4 | 26.0
O=C(CCS(=O)(=O)c1ccccc1)Nc1nccs1 | 1.9 | 1.4 | -3.8 | 83.8* | 1.2 | 0.0
Cc1ccc(S(=O)(=O)N(C(=O)c2ccncc2)c2ccc3oc4c(c3c2)CCCC4)cc1[N+](=O)[O-] | 1.1 | 12.3 | -5.1 | 9.0 | 29.5 | 54.0*
SMILES | Peg3 prom inh | HIF-2a block | TRPM1 prom inh | EBV LMP1 NFkB | TWEAK-Fn14 inh | TROY signal inh
Cc1ccc(-c2nnc(SCC(=O)Nc3ccc4c(c3)oc3ccccc34)n2C)c(Cl)c1 | -29.8 | -41.7 | 2.2 | 7.8 | 67.5* | 22.1
O=C(c1ccc(CSc2nc3ccncc3[nH]2)cc1)N1CCN(c2cccc(Cl)c2)CC1 | 15.5 | -29.6 | · | 9.0 | 61.4* | 54.2*
COc1ccccc1NC(=O)CSc1nc2ccccc2nc1N1CC(C)OC(C)C1 (stereo not given) | 20.0 | 21.6 | 19.5 | 7.9 | 15.0 | -13.6
Cc1ccc(NC(=O)CSc2ccccc2)cc1S(=O)(=O)N1CCCCC1 | -1.9 | -16.5 | -0.7 | 5.9 | 18.1 | 17.2
O=C(Nc1ccc(F)cc1)C(CCc1ccccc1)N1CCN(C(=O)c2ccco2)CC1 (stereo not given) | · | 5.6 | · | · | · | ·
Oc1ccc(C2=NNC(c3ccc(O)cc3)=NN2)cc1 | -10.0 | 7.2 | 4.9 | -0.9 | -7.0 | -5.9
CC(OC(=O)c1cc(=O)c2cc(Cl)ccc2o1)C(=O)N1CCCC1 (stereo not given) | 5.8 | 2.2 | 3.1 | -3.8 | -0.3 | -2.6
Cc1nn(CC(=O)NCCCN2CCC(N3CCCCC3)CC2)c(=O)c2cc(-c3ccccc3)nn12 | 77.9* | 5.0 | -22.4 | -7.9 | 3.0 | 3.6
O=C(Nc1cccc2ccccc12)N(CCO)C1CCS(=O)(=O)C1 (stereo not given) | 3.9 | 4.6 | 5.9 | -4.1 | 64.0* | 51.5*
NC1=NC[C@H](c2ccccc2)N1CCCCC1CCCCC1 | 99.8* | 6.8 | 14.9 | 2.3 | 3.1 | 3.6
COc1ccc2c(c1OC)C(=O)N1C2SC(C)(C)[C@H]1C(=O)NCC(C)C (stereo not given in full) | 7.4 | 14.0 | -0.4 | -1.0 | -16.0 | 4.7
O=C(O)c1ccc(N/N=C/c2cccc(F)c2)cc1 | -36.1 | -60.9 | -24.2 | -13.9 | 58.8* | -25.9
COc1cc(OC)cc(C(=O)N[C@H](C(=O)OCC(=O)c2ccc(C)c([N+](=O)[O-])c2)C(C)C)c1 | 0.6 | 0.7 | 5.0 | 84.1* | -9.4 | -6.2
COc1ccccc1Cc1c(C2CCCCC2)nc2ccc(C)cn12 | 74.3* | -54.4 | · | · | -4.2 | -19.2
O=C(CCCC(=O)N(CC(=O)NC1CCCCC1)c1ccccc1F)Nc1ccccn1 | -2.4 | 19.5 | -1.2 | -5.9 | 11.8 | -8.5
O=C(Nc1nc(-c2ccco2)cs1)c1ccccc1 | -78.7 | -18.2 | -78.9 | -14.2 | -1.2 | 8.6
O=c1cc(CSc2nc(NCc3ccc(Cl)cc3)c3ccccc3n2)nc2ccc(Cl)cn12 | 14.4 | 23.2 | -3.1 | 3.3 | -4.8 | 23.1
O=C1C(=O)N(CCS(=O)(=O)c2ccccc2)c2ccc(Cl)cc21 | 64.0* | 7.3 | 5.1 | -5.3 | -0.6 | 3.0
C=CCn1c(SCC(=O)Nc2sccc2C(N)=O)nc2sc(CC)cc2c1=O | 57.4* | -3.3 | 33.5 | 13.3 | 72.1* | 48.0
Cc1ccc(NC(=O)CSc2nnnn2C2CC2)cc1S(=O)(=O)N1CCOCC1 | 0.8 | 12.8 | -0.1 | -0.9 | -25.9 | 11.3
Cc1ccc(S(=O)(=O)N2C[C@H]3N(C(=O)OC(C)C)N(C(=O)OC(C)C)C[C@H](OC(=O)NCC4CCCCC4)[C@@]3(O)C2)cc1 | 24.9 | -50.0 | · | 3.7 | 37.8 | 13.0
Cc1sc(NC(=O)Cn2[nH]c(=O)c3ccccc3c2=O)nc1-c1ccccc1 | 63.1* | -33.1 | 12.0 | 16.1 | -8.6 | -7.2
Cc1cc(N)ccc1NC(=O)c1ccccc1 | 0.6 | 13.7 | -0.2 | -3.2 | -16.4 | 7.1
